Laboratory results published in PubChem BioAssay AID1704 (The Scripps Research Institute Molecular Screening Center, 2009).
This is one part of the list. Unmarked numbers belong to inactive results. Calls of active or inactive are those of the source.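 How the source made its calls: active means inhibition above the mean of stimulated solvent-only control wells plus 3 SD (cut at about 22% in these data); inactive means the rest.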

Experiment: blockers of isoproterenol-driven CNG channel signal – cell-based, HEK293-CNG parental, membrane potential fluorescence, Y1 set, counter-screen for NPY-Y1 potentiator/agonist project (AID 1704);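 further: 0% = isoproterenol-stimulated DMSO wells and 100% = unstimulated DMSO wells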
Settings: isoproterenol cAMP, at 3.6 µM, stronger effect = higher value

| Structure (SMILES) | inhibition |
| --- | --- |
| Cc1nn(Cc2ccccc2Cl)c(Cl)c1C(=O)OC(C(=O)NC(N)=O)C(C)C (configuration not stated) | 43.1% (active) |
| CSC1=NP(=S)(SC)N(C)c2nc3n(c21)CCC3 (configuration not stated) | 3.97% |
